The source of these data is PubChem BioAssay AID504332 (National Center for Advancing Translational Sciences (NCATS), 2011).

Where “and” joins values, the source holds several entries; their conditions need not be identical. Equal values may be shown once. The campaign covered roughly 350,000 compounds. About 31,000 (8.9%) were called active. Another 15% or so got no clear call; they are omitted. Calls come from the whole dose curve; as a rule, active = well fitted inhibition curve with a large enough effect; inconclusive = small, poorly fitted or top-dose-only effect; inactive = no such curve, though single readings can be large or run the other way. Shown is part of a subset that was picked to be rich in actives. Where a call stands in place of a potency, no number is given. The source holds several records for some structures; these can differ, active in one and inactive in another.
Potency is the fitted concentration of half-maximal effect.

Sequence of Histone-lysine N-methyltransferase EHMT2 (Homo sapiens) (Q96KQ7 913-1193 limits assumed): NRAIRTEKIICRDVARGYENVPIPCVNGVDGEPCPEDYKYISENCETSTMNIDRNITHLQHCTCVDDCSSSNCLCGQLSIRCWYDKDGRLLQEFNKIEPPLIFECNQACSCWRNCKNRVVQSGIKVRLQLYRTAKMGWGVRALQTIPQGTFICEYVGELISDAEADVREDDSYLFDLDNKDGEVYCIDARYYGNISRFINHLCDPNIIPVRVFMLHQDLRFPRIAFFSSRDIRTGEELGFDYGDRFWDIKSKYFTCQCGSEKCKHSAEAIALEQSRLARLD

The experiment concerns the target Histone-lysine N-methyltransferase EHMT2 (Homo sapiens) (UniProt Q96KQ7). Put plainly: qHTS Assay for Inhibitors of Histone Lysine Methyltransferase G9a. Note: nearly all actives have a fitted effect of over 75% in size. As to conditions: G9a H3K9 monomethylation, AlphaScreen, 2 h; series mostly up to 59 µM. In a few lines: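 Methyltransferase reactions run at room temperature for 2 h (20 nM enzyme, 500 nM biotin-H3K9 peptide, 20 uM SAM) after a 15 min compound preincubation; product detected by AlphaScreen beads and anti-H3K9me1 antibody.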
A general note: Quantitative high-throughput screening tests each substance at several concentrations.
Consider `COc1ccc(-c2ccc3nnc(SCC(=O)Nc4ccc(NC(C)=O)cc4)n3n2)cc1`, for which the Potency result is “inactive”. For the molecule `N#CCC(=O)NC(=O)NCC1CC1`, the Potency was 39.8 µM (active). The same measure, in the same setting: with `O=C(C1CC(=O)N(C2CCCC2)C1)N1CCN(c2cccc(C(F)(F)F)c2)CC1` (stereo not drawn) the entry was “inactive”; with `CCOc1ccccc1NC(=O)Cn1c(=O)n(Cc2ccco2)c(=O)c2sc3ccccc3c21`, “inactive”. The same measure, in the same setting: to `CC1CCN(C(=O)C2CCN(S(=O)(=O)N3CCC4(CC3)OCCO4)CC2)CC1` belongs “inactive”; to `Cc1ccc(Cl)c(OCC(=O)NN2CCN(C)CC2)c1`, “inactive”.

Regarding `c1cc(-c2nn[nH]n2)ccc1CN1CCCCC1`, the Potency entry is “inactive”. On the same count and under the same terms, with `O=C(NCc1ccccc1)[C@H]1C[C@@H]1[C@H](NP(=O)(c1ccccc1)c1ccccc1)c1ccccc1` the figure was 28.2 µM (active). For the molecule `COc1ccc(CCn2c(=N)c(C(=O)NCC3CCCO3)cc3c(=O)n4cccc(C)c4nc32)cc1OC` (stereo not drawn), the Potency entry was “inactive”.

For `CC(C)OC(=O)c1ccc(COc2ccc3ccc(=O)oc3c2)o1`, the Potency entry is “inactive”.

For the molecule `CC1CC1C(=O)OCC(=O)Nc1cccc(F)c1` (stereo not drawn), the activity, negative = inhibition was 17.7% [at 2.33 µM] (inactive). For `COc1cc(OC)cc(C(=O)NNC(=O)CNC(=O)c2ccc(Br)o2)c1`, the activity, negative = inhibition is -1.19% [at 102 µM] (inactive). As for `COc1cc(NC(=O)N2CCOCC2)cc(OC)c1`, the activity, negative = inhibition was 7.85% [at 102 µM] (inactive).

With `NS(=O)(=O)c1ccc(NC(=O)COc2ccc(S(=O)(=O)NC3CCCCC3)cc2)cc1`, the Potency result is “inactive”. Still for that read-out and setting: with `COc1ccc(Cn2c(=S)[nH]c3cc(C(=O)N4CCCCC4)ccc3c2=O)cc1` the entry was “inactive”; with `O=C(Nc1nnc(C2CC2)s1)c1cc(Cl)sc1Cl`, “inactive”; with `CCOC(=O)C1CCN(S(=O)(=O)c2ccc3c(c2)N(C(C)=O)CCO3)CC1`, “inactive”.

Consider `Cc1ccc(N2C(=O)C3C(c4ccccc4)(C2=O)C3(c2ccccc2)c2ccccc2)cc1` (stereo not drawn), for which the activity, negative = inhibition is 28.9% [at 12.7 µM] (inactive). On to `CCCCCOC(=O)c1ccc(N2C(=O)C3C4C=CC(C4)C3C2=O)cc1` (stereo not drawn), for which the activity, negative = inhibition was 11.8% [at 102 µM] (inactive). `COc1ccc(C(=O)CCc2ccccc2O)c(OC)c1`: the activity, negative = inhibition is 13.6% [at 102 µM] (inactive). In the case of `CC(=O)c1c(C)[nH]c(C(=O)COc2ccc3c(C)cc(=O)oc3c2)c1C`, the activity, negative = inhibition is -2.97% [at 12.7 µM] (inactive). For `Cc1nc(SCCOc2ccc(Cl)cc2)[nH]c(=O)c1Cc1ccccc1`, the Potency result is “inactive”. On the same count and under the same terms, to `CNC(=O)COc1ccc(S(=O)(=O)Nc2ccccc2)cc1` belongs 50.1 µM (active); to `COc1ccc(C(=O)Nc2onc3c2CCCC3)cc1`, “inactive”. Still for that read-out and setting: to `Cc1cccc(-n2ncc(C(=O)N3CCc4ccccc4C3)c2C2CCN(C(=O)OC(C)(C)C)CC2)c1` belongs “inactive”. With `CC(C)c1nc2ccc(C(=O)O)cc2[nH]1`, the Potency entry was “inactive”. Regarding `COc1ccc(-c2cc(C(=O)NC(Cc3c[nH]c4ccccc34)C(=O)O)c(C)o2)cc1OC` (stereo not drawn), the Potency is 10 µM (active). As for `O=C(Cn1c[n+](CC(=O)c2ccc([N+](=O)[O-])cc2)cn1)c1ccc([N+](=O)[O-])cc1`, the Potency result was “inactive”. As for `CC(C)(C)c1ccc(CN2C(=O)c3ccccc3S2(=O)=O)cc1`, the Potency entry is “inactive”. Still for that read-out and setting: with `COc1ccc(-c2nc(CS(=O)CC(=O)NCc3ccccc3)c(C)o2)cc1OC` (stereo not drawn) the entry was “inactive”; with `CCOC(=O)C1CCN(S(=O)(=O)c2ccc3c(c2)N(C)C(=O)CC(=O)N3C)CC1`, “inactive and 79.4 µM (active)”. Still for that read-out and setting: to `COc1cccc(NC(=O)c2ccc3nc(CCc4ccccc4)oc3c2)c1` belongs “inactive”; to `CCOC(=O)c1c(-c2ccc(C)cc2)csc1/N=C(\C)C1=C(O)c2ccccc2C1=O`, 28.2 µM (active); to `O=c1oc(/C=C/c2ccccc2)nc2ccccc12`, “inactive”. For `O=[N+]([O-])/C=C/c1ccc2c(ccn2Cc2ccccc2)c1`, the Potency is 31.6 µM (active). On to `O=C(c1ccccc1)c1ccc2nc(N3CCCCC3)c3nncn3c2c1`, for which the Potency was 44.7 µM (active). As to `O=C(C1CC1)N1CCN=C1SCc1ccc(Cl)cc1`, the Potency result was “inactive”.

On to `Cc1ccc(CSc2nc3cccnc3n2Cc2ccc(C(=O)NC3CC3)cc2)cc1`, for which the Potency result is “inactive”.

As for `O=C(NNC(=O)c1ccc(Cl)cc1Cl)c1cccs1`, the Potency result was “inactive”.

In the case of `CCOC(=O)C1=C(c2ccccc2)Nc2ncnn2C1c1ccc(Cl)cc1` (stereo not drawn), the Potency entry was “inactive”.

Regarding `Cc1ccc(CNC(=O)CCNS(=O)(=O)c2ccc3c(c2)oc(=O)n3C)cc1`, the Potency entry was “inactive”. On the same count and under the same terms, to `CCOc1ccc(CCNC(=O)CSc2cc(=O)n(C)c3ccc(Cl)cc23)cc1OCC` belongs “inactive”; to `CCN(CC)CCCNC(=O)c1cc(-c2cccc(Cl)c2)on1`, “inactive”.

With `Cc1ccc(C(=O)CNc2ccc(F)cc2)cc1`, the Potency entry was “inactive”. Still for that read-out and setting: to `Cc1nnc(NC(=O)c2ccc3nccnc3c2)s1` belongs 50.1 µM (active). With `Nc1nc(SCC(=O)NNc2c(Cl)cc(Cl)cc2Cl)n[nH]1`, the Potency is 10 µM (active). For `CCc1noc(C)c1C(=O)Nc1nc(-c2ccccc2)cs1`, the Potency result is “inactive”.

For the molecule `COc1ccc(NC(=O)CN(C)C(=O)CC2CCCCC2)cc1`, the activity, negative = inhibition was 0.205% [at 102 µM] (inactive). Consider `C=CCC1=C/C(=C\c2c(N)n3nc(CC(=O)N4CCOCC4)sc3nc2=O)C=C(OC)C1=O`, for which the activity, negative = inhibition was -45.8% [at 102 µM] (inactive). Take `CCOc1ccc(C(NC(=O)c2cc(OC)c(OC)c(OC)c2)c2cc(Cl)c3cccnc3c2O)cc1` (stereo not drawn): the Potency entry was “inactive”. `CCc1ccc(-n2nc(C)c3c(C)cc(=O)n(CC(=O)Nc4ccc(F)cc4C)c32)cc1`: the Potency result was “inactive”. The same measure, in the same setting: to `CC(C)Oc1ccc(S(=O)(=O)N2CCOCC2)cc1NC(=O)C1CCCC1` belongs “inactive”. Consider `COc1cccc2c1cc1c(=O)n(CC(=O)N3CCN(c4cccc(Cl)c4)CC3)nc(C)n12`, for which the Potency result was “inactive”. Still for that read-out and setting: with `Cc1ccc(N2CC(NC(=O)Cc3cccs3)CC2=O)cc1` (stereo not drawn) the entry was “inactive”. As to `CC1CCCN(CC(=O)Nc2cc(Cl)ccc2Oc2ccccc2)C1` (stereo not drawn), the Potency result is “inactive”. Same read-out and setting: with `COc1ccc(-c2cn3c(n2)sc2cc(C(=O)Nc4ccc(F)cc4)ccc23)cc1` the entry was “inactive”; with `CCOC(=O)CSc1ccccn1`, 39.8 µM (active); with `Cc1ccc(-n2c(=O)c3cccnc3n2CC(=O)Nc2ccccc2C(F)(F)F)cc1C`, “inactive”. For the molecule `CCc1ccc(N(C(=O)c2csnn2)C(C(=O)NC2CCCCC2)c2cccnc2)cc1` (stereo not drawn), the Potency entry was “inactive”. For `COc1ccccc1N1CCN(S(=O)(=O)c2ccc(Cl)cc2)CC1`, the Potency result is “inactive”.

As to `COc1ccc(NC(=O)c2cn(-c3ccccc3)nc2SC)cc1`, the Potency was 39.8 µM (active). Turning to `COC(=O)CN1C(=O)[C@H]2[C@@H](/C=C/c3ccccc3)N3C(=O)CN(Cc4ccccc4)C(=O)[C@@]3(Cc3ccccc3)[C@H]2C1=O`, the Potency entry is “inactive”.

With `O=C(Nc1ccccc1)N1CCN(C2c3ccccc3-c3ccccc32)CC1`, the Potency result is “inactive”. Regarding `CCCCNC(=O)CSc1nc2ccc(NC(=O)CSc3nnc(N)s3)cc2s1`, the Potency was 2 µM (active). Consider `Cc1c2cnn(-c3ccccc3)c(=O)c2c(C)n1C(C)C(=O)Nc1ccc(Br)cc1F` (stereo not drawn), for which the Potency entry is “inactive”. Regarding `CCN(CC)CCCNC(=S)N(CCO)Cc1cc2cc3c(cc2[nH]c1=O)OCO3`, the Potency entry is “inactive”.

With `C=CCNC(=O)COc1coc(CN2CCN(Cc3ccccc3)CC2)cc1=O`, the activity, negative = inhibition was 18.3% [at 0.501 µM] (inactive).

For `CCNC(=S)Nc1cccc(Cl)c1C`, the Potency entry is “inactive”.

On to `CC(C)c1nnc(NC(=O)COC(=O)/C=C/c2ccc([N+](=O)[O-])cc2)s1`, for which the Potency entry was “inactive”. On the same count and under the same terms, to `COc1cc(OC)cc(-c2nc3nc(C)c(CCC(=O)Nc4ccccc4)c(C)n3n2)c1` belongs “inactive”. Same read-out and setting: to `CCOc1ccccc1N1CCN(C(=O)c2ccc3[nH]c(C)c(C)c3c2)CC1` belongs 79.4 µM (active); to `CC(C)CC(=O)NC(=S)Nc1cc(C(=O)O)ccc1Cl`, “inactive”; to `CCc1ccc(OCC(=O)N(Cc2ccccc2)C2CCS(=O)(=O)C2)cc1` (stereo not drawn), “inactive”. For `CCN(C(=O)Cn1cc(S(=O)(=O)N2CCN(c3ccccc3F)CC2)c2ccccc2c1=O)c1ccc(C)c(C)c1`, the Potency entry is “inactive”. Regarding `CC(=O)CCC(=O)c1ccc2ccccc2c1`, the Potency result was “inactive”. Still for that read-out and setting: to `S=C(NCc1ccc2c(c1)OCO2)NCc1ccco1` belongs 31.6 µM (active). Consider `O=C1CCCC(O)=C1C=NCCc1ccccc1`, for which the Potency result is “inactive”. `Cc1onc(-c2c(F)cccc2Cl)c1C(=O)N(C)CC(=O)Nc1cccc(F)c1`: the activity, negative = inhibition is -18.5% [at 102 µM] (inactive).

In the case of `O=C(CSc1ncc(-c2ccccc2)[nH]1)Nc1ccc(F)cc1F`, the Potency entry was “inactive”. As for `CN(C)c1nc(NN)nc(Nc2ccc(F)cc2)n1`, the Potency entry was “inactive”. For `Cc1ccc(C)c(N2CCN(C(=O)Cn3ncc4c(=O)oc5ccc(C)cc5c43)CC2)c1`, the Potency entry is “inactive”. On the same count and under the same terms, to `Cc1[nH]c2ccc(C(=O)N3CCN(C)CC3)cc2c1C` belongs “inactive”; to `Cc1cc(NC(=O)CCN2CCN(Cc3ccccc3)CC2)ccc1Br`, 44.7 µM (active). For the molecule `COc1ccc(N2CCN(C(=O)COC(=O)c3cccc(S(=O)(=O)Nc4ccccc4OC)c3)CC2)cc1`, the Potency was 15.8 µM (active). On the same count and under the same terms, to `CCc1ccc(NC(=O)N2CCc3ccccc3C2)cc1` belongs “inactive”; to `CCOC(=O)c1c(C)[nH]c(CCC(=O)NCCCN2CCN(c3cccc(Cl)c3)CC2)c1C`, “inactive”. For `Cc1ccc(C(C(=O)NCc2ccco2)N(CC2CCCO2)C(=O)Cn2nnc3ccccc32)cc1` (stereo not drawn), the Potency entry is “inactive”.

On to `C=CCOc1c(CNn2cn[nH]c2=S)cccc1OC`, for which the Potency was 20 µM (active).

With `O=C(CSc1ccccc1)Nc1ccc(C(=O)Nc2cccc(O)c2)cc1`, the Potency entry is “inactive”.

For `COc1ccc(CCNCc2c(C(=O)O)c(C)n(Cc3cccc(C)c3)c2C)cc1OC`, the Potency result is “inactive”. On to `CC(C)(C)NC(=O)COc1ccc(CNc2ccc3[nH]c(=O)[nH]c3c2)cc1`, for which the Potency is 31.6 µM (active). Turning to `CCC1C(=O)c2ccccc2N(C)C1=O` (stereo not drawn), the Potency result is “inactive”. As for `O=C(Nc1ccc(OC(F)(F)F)cc1)C1CCCN(S(=O)(=O)c2ccc(Br)s2)C1` (stereo not drawn), the Potency result is “inactive”. Same read-out and setting: to `O=C1c2ccccc2NC(c2ccccn2)N1NS(=O)(=O)c1ccccc1` (stereo not drawn) belongs “inactive”.

On to `COc1ccc(NC(=O)ON=C2c3ccccc3-c3ccccc32)cc1`, for which the Potency is 25.1 µM (active). Same read-out and setting: to `Cc1ccnc(N2C(=O)c3ccccc3C2Nc2ccc3c(c2)OCCO3)c1` (stereo not drawn) belongs 79.4 µM (active).

`Nc1ccc(S(=O)(=O)NC(=O)c2ccccc2)cc1`: the Potency result was “inactive”. Regarding `O=C(Nc1cccnc1)c1cc([N+](=O)[O-])ccc1Cl`, the Potency result was “inactive”.
